FAS TE block: FAS thioesterase domain inhibitors, primary screen, biochemical, fluorescence intensity, uHTS; 360,000 compounds, 0.67% hits; recombinant FAS-TE, OMFH fluorogenic substrate, fluorescence endpoint; Fatty acid synthase (Homo sapiens), P49327; inhibition, % at 15 µM;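 active means compounds whose normalised, plate-corrected inhibition of enzyme fluorescence in the single-dose primary screen is 50% or more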
aDG glyco up: activators of alpha-DG glycosylation, primary screen, uHTS, Pro5-aDG cells, AlphaScreen; alpha-DG glycosylation AlphaScreen (IIH6); 0% Pro5, 100% B10-LARGE cell signal; activation, % at 10 µM; 360,000 compounds, 0.22% hits; AID 624168, 2012;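 active means activation of at least 8% versus controls, or a plate z-score of at least 8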;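 further: Pro5 are CHO cells carrying HIG-tagged alpha-DG that lacks glycosylation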
Yeast superoxide: reduction of superoxide in aged yeast, primary screen, HTS; S. cerevisiae aged cells, superoxide DHE fluorescence; active compounds read low; 330,000 compounds, 0.18% hits; superoxide response (% of plate mean), % at 10 µM;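 active means superoxide response under a set limit, about three screen SD below normal, cut at about 65% in these data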;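 further: yeast aged for seven days with compound at 30 °C before DHE staining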
MPTP inh: mitochondrial permeability transition pore inhibitors, primary screen, biochemical, isolated mouse mitochondria, absorbance. Ca2+ swelling absorbance, 30 min. inhibition, % at 10 µM. 360,000 compounds, 1.4% hits;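 active means inhibition of 50% or more, scaled per plate between neutral and stimulator controls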
H9c2 protect: cardioprotection against H2O2-induced cell death, primary screen, uHTS, H9c2 cells, ATPLite luminescence | protection from H2O2 cell death, % at 20 µM | H9c2 cardiomyocytes, H2O2 injury protection, 2 h | 360,000 compounds, 0.63% hits | AID 588492, 2011;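 active means compounds giving at least 50% protection of heart cells from peroxide-induced death in the single-dose screen, raw or plate-pattern-corrected value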
SUMO Mot1 rescue: yeast Mot1-301 growth rescue at high temperature, primary screen, SUMOylation pathway inhibitor project, S. cerevisiae, ATP luminescence, 38.5C | S. cerevisiae Mot1-301 growth rescue; percent above DMSO median, 100 means doubled | growth rescue, % at 18.8 µM | 320,000 compounds, 1% hits | AID 2716, 2010;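 active means every valid replicate shows activation above 250% relative to neutral control wells; inactive means the rest, any valid replicate at or below 250%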
Rh123 counter: fluorescence retest of MPTP screen hits in isolated mitochondria, single concentration | shares compounds with MPTP inh | membrane potential, Rhodamine 123 fluorescence | inhibition, % at 10 µM | 5,000 compounds, 78% hits | AID 624504, 2012; in the data active means inhibition above about 22%
Numbers stand for hits. Compounds with a hit are over-represented: about 3.8% of the library has one in this group of screens.

`COc1ccc2sc(N(CCCN(C)C)C(=O)c3ccc(S(=O)(=O)N4CCc5ccccc5C4)cc3)nc2c1` gave FAS TE block inactive, aDG glyco up inactive, Yeast superoxide inactive, MPTP inh 86, H9c2 protect inactive, SUMO Mot1 rescue inactive and Rh123 counter inactive.
CN(C)CC/C=C1\c2cc(F)ccc2CSc2ccccc21 was read as FAS TE block inactive, aDG glyco up inactive, Yeast superoxide inactive, MPTP inh inactive and H9c2 protect inactive.
Cc1cnc(C(=O)N(c2ccc(N3CCOCC3)cc2)C2C(=O)Nc3ccccc3N=C2c2ccc(F)cc2)cn1 (stereo not given) was read as FAS TE block inactive, aDG glyco up inactive, MPTP inh inactive and H9c2 protect inactive.
CN(C)c1ccc(C=c2c3cc(O)ccc3n3c2cc(-c2ccccc2)[n+]3C)cc1 was read as FAS TE block inactive, aDG glyco up inactive, MPTP inh 53.4, H9c2 protect inactive and Rh123 counter 58.9.
Screening N/C(=N\OC(=O)COc1ccc(Cl)cc1Cl)c1ccccn1 returned FAS TE block inactive, aDG glyco up inactive, Yeast superoxide inactive, MPTP inh inactive and H9c2 protect inactive.
`CCOc1ccccc1N1CC(C(=O)N(CC)CC(=O)Nc2ccc3c(c2)OCCO3)CC1=O` (stereo not given) gave FAS TE block inactive, aDG glyco up inactive, Yeast superoxide inactive, MPTP inh inactive, H9c2 protect inactive and SUMO Mot1 rescue inactive.
COc1cc(NC(=O)COc2ccc(-n3ccnc3)cc2)cc(OC)c1 was read as FAS TE block inactive, aDG glyco up inactive, Yeast superoxide inactive, MPTP inh inactive, H9c2 protect inactive and SUMO Mot1 rescue inactive.
For O=c1c2c(-c3ccccc3)csc2nc2c3ccccc3c(NCCN3CCOCC3)nn12 the results were FAS TE block inactive, aDG glyco up inactive, MPTP inh 58.4, H9c2 protect inactive and Rh123 counter inactive.
`O=C(Nc1ccc(Cl)cc1)Nc1nc(-c2ccccc2)cs1` gave FAS TE block inactive, aDG glyco up inactive, Yeast superoxide inactive, MPTP inh 94.1, H9c2 protect inactive, SUMO Mot1 rescue inactive and Rh123 counter 91.9.
For Cc1nn(-c2ccccc2)c(N2CCCC2)c1/C=N/NC(=O)c1cc2ccccc2cc1O the results were FAS TE block inactive, aDG glyco up inactive, Yeast superoxide inactive, MPTP inh 97, H9c2 protect inactive, SUMO Mot1 rescue inactive and Rh123 counter 70.
CC(C)(C)c1ccc(C(=O)C2CCCN(C(=O)c3ccccn3)C2)cc1 (stereo not given) was read as FAS TE block inactive, aDG glyco up inactive, MPTP inh 70, H9c2 protect inactive and Rh123 counter 93.
COCCNC(=O)C1CCCN(C(=O)C2(c3ccc(Cl)cc3)CCCC2)CC1 (stereo not given) was read as FAS TE block inactive, aDG glyco up inactive, MPTP inh inactive and H9c2 protect inactive.
O=C(NCCCN1CCc2ccccc2C1)Nc1ccc(Br)cc1 was read as FAS TE block inactive, aDG glyco up inactive, Yeast superoxide inactive, MPTP inh 93.4, H9c2 protect inactive, SUMO Mot1 rescue inactive and Rh123 counter 103.2.
For COc1cccc(NC(=O)CN(C)C(=O)CSc2ccc3c(c2)OCCO3)c1 the results were FAS TE block inactive, aDG glyco up inactive, Yeast superoxide inactive, MPTP inh inactive, H9c2 protect inactive and SUMO Mot1 rescue inactive.
Screening COc1cc(NC(=O)C2(C)CCCN(C(C)C)C2)cc(OC)c1OC (stereo not given) returned FAS TE block inactive, aDG glyco up inactive, MPTP inh inactive and H9c2 protect inactive.
`CCOC(=O)c1c(NC(=O)CSc2nnc(-c3ccccc3)o2)sc(C(C)=O)c1C` gave FAS TE block inactive, aDG glyco up inactive, Yeast superoxide inactive, MPTP inh inactive, H9c2 protect inactive and SUMO Mot1 rescue inactive.
Screening CCn1c(COc2cccc(C)c2C)nnc1SCC(=O)N1CCN(c2ccc(OC)cc2)CC1 returned FAS TE block inactive, aDG glyco up inactive, Yeast superoxide inactive, MPTP inh 60, H9c2 protect inactive, SUMO Mot1 rescue inactive and Rh123 counter 43.
For Cc1ccc(OCC(=O)c2cc(C)n(CC(F)(F)F)c2C)c([N+](=O)[O-])n1 the results were FAS TE block inactive, aDG glyco up inactive, Yeast superoxide inactive, MPTP inh inactive, H9c2 protect inactive and SUMO Mot1 rescue inactive.
`CC(NC(=O)Nc1nnc(C(F)(F)F)s1)(C(F)(F)F)C(F)(F)F` gave FAS TE block inactive, aDG glyco up inactive, Yeast superoxide inactive, MPTP inh 93.9, H9c2 protect inactive and Rh123 counter 109.5.
Cc1ccccc1OCCCCCNCCO was read as FAS TE block inactive, aDG glyco up inactive, MPTP inh inactive and H9c2 protect inactive.
`CCN1/C(=C/c2sc(-c3ccccc3C)c[n+]2C)Sc2ccccc21` gave FAS TE block inactive, aDG glyco up inactive, MPTP inh 95.0, H9c2 protect inactive and Rh123 counter 107.3.
Screening Cc1cccc(N2C(=O)CC(Sc3nc(C)cc(C)n3)C2=O)c1 (stereo not given) returned FAS TE block inactive, aDG glyco up inactive, Yeast superoxide inactive, MPTP inh inactive, H9c2 protect inactive and SUMO Mot1 rescue inactive.
For Cc1ccc(OCc2cc(C(=O)N3CCC(Oc4cccnc4)CC3)no2)cc1C the results were FAS TE block inactive, aDG glyco up inactive, Yeast superoxide inactive, MPTP inh 91.4, H9c2 protect inactive, SUMO Mot1 rescue inactive and Rh123 counter 88.8.
`CCc1ccc(CN(C)C(=O)c2cc(COc3cccc4cnccc34)on2)cc1` gave FAS TE block inactive, aDG glyco up inactive, Yeast superoxide inactive, MPTP inh 99.4, H9c2 protect inactive, SUMO Mot1 rescue inactive and Rh123 counter 102.8.
For CC1(C(=O)Nc2ccc3c(c2)OCCO3)CN(S(C)(=O)=O)CC(=O)N1C1CCCCCC1 (stereo not given) the results were aDG glyco up inactive and MPTP inh inactive.
For CC1=C(C)CC(C(=O)NCCCN2CCCC2=O)C(C(=O)O)C1 (stereo not given) the results were FAS TE block inactive, aDG glyco up inactive, Yeast superoxide inactive, MPTP inh inactive, H9c2 protect inactive and SUMO Mot1 rescue inactive.

Assay outcomes as filed in PubChem BioAssay.
